# Screens deposited in PubChem by several laboratories.
# In the library only some 1.2% were active in any assay of this set; here they are far more common.
# RecA splice inh: blocks M. tuberculosis RecA intein splicing | cell-free RecA intein splicing, fluorescence | P9WHJ3 | 290,000 compounds, 0.75% hits | inhibition, % (no concentration beside the values); in the data active = inhibition above about 30%;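 also: 0% = vehicle wells and 100% = reference inhibitor control wells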
# UGM FP inh: inhibitors of M. tuberculosis UDP-galactopyranose mutase | P9WIQ1 | purified UGM, fluorescence polarization probe displacement | inhibition, % at 10 µM | 320,000 compounds, 0.06% hits; in the data active = inhibition above about 10%, passing the limit was not always enough
# Target sequence (P9WIQ1 whole entry, looked up): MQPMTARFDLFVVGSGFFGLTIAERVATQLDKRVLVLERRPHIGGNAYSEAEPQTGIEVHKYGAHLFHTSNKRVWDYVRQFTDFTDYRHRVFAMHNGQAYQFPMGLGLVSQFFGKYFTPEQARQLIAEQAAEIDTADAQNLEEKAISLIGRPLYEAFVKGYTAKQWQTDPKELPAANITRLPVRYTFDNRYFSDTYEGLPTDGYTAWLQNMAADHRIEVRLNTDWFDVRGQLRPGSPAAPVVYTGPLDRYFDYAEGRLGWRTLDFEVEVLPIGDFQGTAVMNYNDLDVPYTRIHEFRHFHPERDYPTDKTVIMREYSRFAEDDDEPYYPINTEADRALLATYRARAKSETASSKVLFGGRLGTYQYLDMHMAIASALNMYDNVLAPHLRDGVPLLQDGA
# Mtb bLac sens: beta-lactam sensitization of Mtb H37Rv; 330,000 compounds, 0.27% hits; AID 434955; inhibition, % at 25 µM; M. tuberculosis H37Rv growth with meropenem, percent inhibition; call rule not given here;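 also: growth measured after seven days incubation then overnight dye step; 0% = bacteria only wells and 100% = bacteria with antibiotic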
# CCHF vOTU inh-1: blocks the CCHF virus ovarian tumor domain protease | CCHFV vOTU protease, Pep-AMC fluorescence | inhibition, % at 11.5 µM | 370,000 compounds, 0.55% hits | AID 651958; also: 0% = vehicle wells with enzyme and 100% = no enzyme wells
# Rv3671c inh: inhibitors of M. tuberculosis serine protease Rv3671c; P9WHR9; inhibition, % at 5.96 µM; 320,000 compounds, 0.048% hits; AID 2606; in the data active = inhibition above about 38%;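 also: extracellular domain of Rv3671c used as enzyme; 0% = enzyme with DMSO and 100% = no enzyme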
# CCHF vOTU inh-2: confirmation of CCHF virus vOTU protease inhibitors | shares compounds with CCHF vOTU inh-1 | Recombinant CCHFV vOTU, Pep-AMC fluorescence | inhibition, % at 11.5 µM | 1,900 compounds, 17% hits | AID 686976
# Starred values were filed as active, the others as inactive; i = inactive; u = inconclusive; x = no result shown; ! = a repeat was not active. Rule as the data show it, unless noted: active = inhibition above about 30%; inactive = the rest.
SMILES,RecA splice inh,UGM FP inh,Mtb bLac sens,CCHF vOTU inh-1,Rv3671c inh,CCHF vOTU inh-2
CN(C)CCCNc1cc(O)c2ncccc2c1,x,1.2,4.3,92.4*,-35.6,94.2*
CN1CC[C@@]2(C)c3cc(O)ccc3N(C)[C@@H]12,x,x,x,39.8*!,x,27.7
COC(=O)C1CN(Cc2cn(Cc3ccc(F)cc3)nn2)CCS(=O)(=O)N1Cc1ccc(OC)cc1 (stereo unspecified),x,x,x,1.4,x,x
COC(=O)c1ccc(-c2nc3cc(Cl)c(N)cc3s2)cc1,3.4,-0.9,-6.9,42.9*,0.0,-4.6
O=C1[C@@H](CCc2ccccc2)[C@@H]2c3ccccc3C=NN2[C@@H]2c3ccccc3C=NN12,x,x,x,5.8,x,x
CCOC(=O)[C@@]12CCCC=C1N(CCc1ccc(Cl)cc1)C(=O)[C@H]2CC(=O)NCC1CCCCC1,x,x,x,10.8,x,x
COc1cc(C(=O)O[C@H]2CC(C)=CC[C@@]3(C)CC[C@@](O)(C(C)C)[C@H]23)ccc1O,11.2,0.5,1.9,38.0*,-0.5,5.4
COc1ccccc1N1CCN(C(=O)C2CCN(C(=O)c3ccccc3Cl)CC2)CC1,-0.1,3.4,3.7,31.2*,x,-6.6
CN(CCc1ccccn1)C(=O)Cn1nc(-c2ccccc2)ccc1=O,x,x,x,-0.5,x,x
CCCCNC(=O)C1(C(=O)C2CC2)CC(C(=O)OCC)=NO1 (stereo unspecified),x,x,x,-0.2,x,x
FC(F)(F)c1cc(Cl)c2nc(-c3cccc(Cl)c3)c(Cc3cccc(Cl)c3)n2c1,x,x,x,4.1,x,x
COC(=O)C1=C(C)N(C)C(=NCC2CC2)NC1c1ccccc1 (stereo unspecified),x,x,x,31.5*,x,-15.1
CC(C)CNc1cccc2c1S(=O)(=O)N(Cc1cn(Cc3cccc(F)c3)nn1)Cc1ccccc1O2,x,x,x,2.6,x,x
CCCCCCCCN1C(=O)[C@@H](CC(=O)NCc2cccc(C(F)(F)F)c2)C[C@@]2(C(=O)OC)C1=C[C@H](COCc1ccccc1)O[C@@H]2C,x,x,x,32.1*,x,23.4
CCCCN1C(=O)N2Cc3ccc(C)cc3C2CS1(=O)=O (stereo unspecified),x,x,x,-8.7,x,x
CC(=O)N1c2cc(S(=O)(=O)N3CCN(c4ccccc4F)CC3)c(Br)cc2CC1C (stereo unspecified),x,x,x,3.8,x,x
O=C(O)c1ccc(N/N=C/c2ccc(-c3ccc(Br)cc3)o2)cc1,-74.5,0.4,99.2,33.1*,14.2,-2.9
COC(=O)[C@]12C[C@H](CC(=O)N3CCC(c4ccccc4)CC3)C(=O)N(Cc3ccc(Cl)cc3Cl)C1=C[C@H](C(C)(C)C)O[C@@H]2C,x,x,x,-6.3,x,x
COC(=O)C1=C(C(=O)OC)SC2(S1)C(C(=O)OC)=C(C(=O)OC)Sc1c2ssc1=O,x,x,x,31.8*,x,8.6
O=C1NCCCC2c3cc(O)c4ccccc4c3OC12N1CCCCC1 (stereo unspecified),x,1.0,-2.7,92.4*,-93.8,16.4
CN(Cc1ccco1)C(=O)c1cccc(S(=O)(=O)N2CCN(Cc3ccccc3)CC2)c1,x,x,x,33.5*,x,-17.5
Cc1ccc(NC(=O)Cc2ccc(Cl)c(Cl)c2)cc1S(=O)(=O)N(C)C,10.7,-3.4,19.4,30.5*,-17.3,-8.8
COC(=O)[C@]12C[C@H](CC(=O)NCCc3ccccc3OC)C(=O)N(CCC3=CCCCC3)C1=C[C@H](C(C)C)O[C@@H]2C1CC1,x,x,x,15.5,x,x
CCN=C1NC(c2ccc(C(F)(F)F)cc2)C(C(=O)OC)=C(C)N1Cc1cccc(C(F)(F)F)c1 (stereo unspecified),x,x,x,22.2,x,x
CC1C=CCC2C(=O)N(c3ccc(OC(=O)c4ccco4)cc3)C(=O)C12 (stereo unspecified),7.2,1.6,-0.8,-11.3,5.7,x
SMILES,RecA splice inh,UGM FP inh,Mtb bLac sens,CCHF vOTU inh-1,Rv3671c inh,CCHF vOTU inh-2
O=C(Nc1ccccc1C(=O)O)c1cccc(NC(=O)c2ccco2)c1,-4.4,3.2,-1.8,15.5,-7.5,x
COC(=O)[C@]12C[C@H](CC(=O)N3CCOCC3)C(=O)N(CCc3ccc(OC)c(OC)c3)C1=C[C@H](C1CCCC1)O[C@@H]2C,x,x,x,2.8,x,x
CCN(C(=O)CCc1cn(CC)c2ccccc12)c1ccc(Oc2cccnc2)cc1,x,x,x,30.6*,x,-3.5
COc1ccc(CN2C(C(=O)NC3CCCC3)CSCCS2(=O)=O)cc1 (stereo unspecified),x,x,x,4.8,x,x
CCCCCC(=O)N1C[C@H](n2cc(COC(=O)c3ccccc3)nn2)[C@@H](O)C[C@@H]1c1ccc(C)cc1,x,x,x,34.9*,x,4.5
CN(CC(=O)NC(=O)NC1CCCCC1)CC(=O)Nc1ccc(OC(F)(F)F)cc1,x,-1.0,9.4,17.2,7.1,x
O=S(=O)(c1ccc(Br)cc1Cl)N1CCN(CCO)CC1,x,-1.0,2.0,0.7,-10.2,x
Cc1nnc(N/N=C/c2ccc(-c3ccc(Br)cc3)o2)n1N,0.2,1.1,99.7,77.2*,-22.8,-2.1
O=S1(=O)c2ccccc2-c2c(nnn2CC2CCCCC2)CN1C1CC1,x,x,x,-1.3,x,x
CCC1=Nc2cc(C(=O)NCCCN3CCOCC3)ccc2Sc2ccccc21,-0.7,-1.4,-0.8,-10.4,-6.8,x
CCOC(=O)C1CCN(Cc2oc(CO)cc(=O)c2O)CC1,x,-2.8,u,41.3*,-11.9,-13.3
CC(C)=CCC[C@H](C)CC1Cc2[nH]c(=S)[nH]c(=O)c2C(c2ccc(Cl)cc2)O1 (stereo partly specified),x,x,x,30.1*,x,-7.8
O=C(NC(=S)Nc1ccc(S(=O)(=O)Nc2nccs2)cc1)c1ccc(F)c(F)c1,-2.3,4.2,1.9,42.1*,2.0,-10.9
COc1cc2c(cc1OC)[C@@]13CCN4CC5=CCO[C@H]6CC(=O)N2[C@H]1[C@H]6[C@H]5C[C@H]43,-0.2,-4.0,-3.9,6.1,6.2,x
C[C@@H]1ON(C)[C@H]2C[C@H]3c4[nH]c5c(-c6ccccc6)cccc5c4CCN3C(=O)[C@@H]12,x,x,x,-42.9,x,x
O=C(N=C1N(CC2CC2)CC2(C=C3CCCCC3n3c(=O)n(-c4ccccc4)c(=O)n32)N1C(=O)OCc1ccccc1)c1ccccc1 (stereo unspecified),x,x,x,6.9,x,x
Nc1ncnc2c1ncn2[C@@H]1O[C@H](C(=O)N[C@@H](CCc2ccccc2)C(=O)N2CCN(CC(=O)N3CCCC3)CC2)[C@@H](O)[C@H]1O,x,x,x,-1.2,x,x
COc1ccc(NC(=O)C/C(C)=N/NC(=O)COc2ccc(OC)cc2)cc1,0.2,-0.8,58.9,-18.0,10.2,x
Cc1ccccc1NC(=O)N(C)[C@H]1C[C@H]2c3[nH]c4c(-c5ccc6c(c5)OCO6)cccc4c3CCN2C[C@H]1[C@H](C)O,x,x,x,-1.2,x,x
N#CCCN(CCC#N)C(=O)c1ccc(Cl)cc1,0.5,-1.1,1.3,36.2*,1.6,-11.8
CCc1ccccc1NC(=O)CNC(=O)c1cc(C2CC2)nn1-c1ccccc1,x,x,100.0,39.4*,-3.3,-1.8
Cc1[nH][nH]c(=O)c1C(c1c(C)[nH][nH]c1=O)c1cn(Cc2ccc(Cl)c(Cl)c2)c2ccccc12,0.9,0.7,4.0,55.9*,-156.7,8.6
CC(C)N1CCCCC(NC(=O)c2ccc(F)cc2)C1=O (stereo unspecified),x,x,x,2.2,x,x
CC1(C(=O)Nc2ccc(F)cc2F)CCN1C(=O)CCC1CCCC1 (stereo unspecified),x,x,x,32.7*,x,-15.2
COc1ccccc1NC(=O)COC(=O)c1cc2ccccc2cc1O,x,2.2,-7.0,13.1,-3.7,x
CN(c1ccccc1)c1ccc(/C=C(\CCC(=O)O)c2nc3ccccc3s2)cc1[N+](=O)[O-],6.8,3.4,-3.3,35.5*,-3.0,28.6
Cc1cc(SCc2cc(=O)n3ccsc3n2)nc2ccccc12,0.1,-0.1,-0.9,-2.1,-5.3,x
CCCCCCCCN1C(=O)[C@@H](CC(=O)NCc2ccc(OC)c(OC)c2)C[C@@]2(C(=O)OC)C1=C[C@H](C(C)C)O[C@@H]2C1CC1,x,x,x,37.6*,x,10.7
